# Experimental data from PubChem BioAssay (EPA / NIEHS).
# Records with an inconclusive call do not appear. The source made the active and inactive calls. The calls were made as follows: active = hit-call score of the fitted dose curve at least 0.9, where 1 is the maximum; inconclusive = response in the unintended direction; inactive = score below 0.9.
# How the values were obtained:
# [1] = TOX21_p53_BLA_p2_viability: Viability Assessment in the Tox21 HCT-116 p53 Agonism Beta-lactamase Assay, Phase 2 (AID 2283591);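 also: actives lower the ATP signal meaning cytotoxicity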
# Method in brief: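 Cytotoxicity readout: CellTiter-Glo ATP luminescence, 30 min at room temperature, after the beta-lactamase read. Cells were HCT116 exposed 16 h at 37C to compounds pin-transferred at 217-fold dilution from DMSO stocks.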
# [2] = target: Cellular tumor antigen p53 (Homo sapiens) (UniProt P04637); assay: TOX21_p53_BLA_p2_ratio: Tox21 HCT-116 p53 Agonism Beta-lactamase Assay, Ratio, Phase 2 (AID 2283592)
# Method in brief: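 Readout: blue/green (460/530 nm) FRET emission ratio after 2 h CCF4-AM loading at room temperature, excitation 405 nm. HCT116 p53 bla cells, 16 h compound exposure at 37C, 5% CO2; agonist direction fitted against DMSO baseline.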
# [3] = TOX21_p53_BLA_p3_viability: Viability Assessment in the Tox21 HCT-116 p53 Agonism Beta-lactamase Assay, Phase 3 (AID 2283593);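 also: cells exposed to compound for 16 h before reading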
# Method in brief: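 Cellular ATP was quantified by CellTiter-Glo luminescence, read after 30 min at room temperature. Beforehand, HCT116 cells (4000/well) received compound 5 h post-seeding, 217-fold diluted from DMSO, then incubated 16 h at 37C.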
# [4] = target: Cellular tumor antigen p53 (Homo sapiens) (UniProt P04637); assay: TOX21_p53_BLA_p3_ratio: Tox21 HCT-116 p53 Agonism Beta-lactamase Assay, Ratio, Phase 3 (AID 2283596)
# Method in brief: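 Cells were seeded at 4000/well, rested 5 h at 37C, then dosed with DMSO compound solutions (217-fold dilution) for 16 h. CCF4-AM substrate was loaded for 2 h at room temperature, and the 460/530 nm emission ratio was fitted for gain of signal versus DMSO.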
# [5] = TOX21_p53_BLA_p4_viability: Viability Assessment in the Tox21 HCT-116 p53 Agonism Beta-lactamase Assay, Phase 4 (AID 2283597);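 also: hits lower the luminescence signal meaning cytotoxicity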
# Method in brief: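 ATP content by CellTiter-Glo luminescence, 30 min RT, read after the beta-lactamase ratio step. Cells: HCT116, 4000/well, compound added after 5 h, exposure 16 h at 37C. Signal loss = reduced viability.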
# [6] = target: Cellular tumor antigen p53 (Homo sapiens) (UniProt P04637); assay: TOX21_p53_BLA_p5_ratio: Tox21 HCT-116 p53 Agonism Beta-lactamase Assay, Ratio, Phase 5 (AID 2283599)
# Method in brief: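 Beta-lactamase reporter ratio (blue 460 nm over green 530 nm, 405 nm excitation) after 2 h CCF4-AM loading, in HCT-116 cells exposed 16 h at 37 C to compounds pinned at 217-fold dilution. Increases relative to DMSO baseline scored.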
# [7] = target: Cellular tumor antigen p53 (Homo sapiens) (UniProt P04637); assay: TOX21_p53_BLA_p4_ratio: Tox21 HCT-116 p53 Agonism Beta-lactamase Assay, Ratio, Phase 4 (AID 2283601)
# Method in brief: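 Signal is the blue/green (460nm/530nm) ratio of cleaved versus uncleaved CCF4-AM substrate, read after 2 h substrate loading. Cells were HCT116 carrying the p53-responsive beta-lactamase reporter, dosed 16 h at 37C, 5% CO2; CellTiter-Glo measured in parallel.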
# [8] = target: Thyroid hormone receptor alpha (Rattus norvegicus) + Thyroid hormone receptor beta (Rattus norvegicus) (UniProt P18113+P63059); assay: TOX21_TR_LUC_GH3_Antagonist_Followup: Tox21 GH3 Thyroid Hormone Receptor Antagonism Luciferase Follow-Up Assay (AID 2283942)
# Method in brief: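 Loss of T3-driven (1.0 nM final) reporter activity in GH3 cells was read by ONE-Glo luminescence after 24 h incubation at 37C; 15-point compound series spanned 92 uM to 5nM final, 1,500 cells/well.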
# THRB (gene 7068) [9] = target: THRB (gene 7068) (UniProt P10828); assay: TOX21_TRB_BLA_Antagonist_Followup_ratio: Tox21 Thyroid Hormone Receptor beta Antagonism Beta-lactamase (BLA) Follow-Up Assay, Ratio (AID 2283958)
# Method in brief: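 Cells were plated and allowed to attach for 5 h, then dosed with compounds in DMSO at 11 concentrations for 18 h at 37C. Beta-lactamase reporter activity was measured via CCF4-AM FRET as the 460:530 nm ratio.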
# [10] = TOX21_TRB_BLA_Antagonist_Followup_viability: Viability Assessment in the Tox21 Thyroid Hormone Receptor beta Antagonism Beta-lactamase (BLA) Follow-Up Assay (AID 2283961)
# Method in brief: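 Viability read as CellTiter-Glo ATP luminescence (loss of signal = cytotoxicity) in the same plates as the TRβ-bla readout. TRβ-LBD/GAL4 UAS-bla HEK293T cells were exposed to compounds, 11 concentrations in triplicate, for 18 h at 37C/5% CO2.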
# THRB (gene 7068) [11] = target: THRB (gene 7068) (UniProt P10828); assay: TOX21_TRB_COA_Antagonist_Followup_ratio: Tox21 Thyroid Hormone Receptor beta Antagonism through Coactivator Recruitment Follow-Up Assay, Ratio (AID 2283967)
# Method in brief: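 Coactivator recruitment to the GST-tagged TRb ligand-binding domain (5.0 nM) was read as the 520/495 nm TR-FRET ratio, using 200 nM fluorescein SRC-2 peptide and 2 nM terbium anti-GST. Scaled between DMSO and T3 wells; loss of signal fitted.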
# [12] = target: Retinoic acid receptor RXR-alpha (Homo sapiens) (UniProt P19793); assay: TOX21_TR_RXR_BLA_Antagonist_Followup_ratio: Tox21 Thyroid Hormone Receptor beta Retinoid X Receptor alpha (RXRa) Antagonism Beta-lactamase (BLA) Follow-Up Assay, Ratio (AID 2283972)
# Method in brief: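 Beta-lactamase reporter readout as cleaved/uncleaved substrate ratio (460:530 nm) after 2 h substrate loading at room temperature. GAL4-RXRa bla HEK293T cells were exposed 16 h at 37C to 11-point compound series; loss of signal scored against DMSO baseline.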
# [13] = TOX21_TR_RXR_BLA_Antagonist_Followup_viability: Viability Assessment in the Tox21 Thyroid Hormone Receptor beta Retinoid X Receptor alpha (RXRa) Antagonism Beta-lactamase (BLA) Follow-Up Assay (AID 2283979)
# Method in brief: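 Follow-up compounds (11 concentrations, triplicate) were incubated 16 h at 37C/5% CO2 with HEK293T RXRa-bla cells seeded at 2,500/well in charcoal-stripped-serum medium. ATP content by CellTiter-Glo luminescence gave viability; curves fitted in both directions against DMSO.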
# [14] = TOX21_p53_BLA_p5_viability: Viability Assessment in the Tox21 HCT-116 p53 Agonism Beta-lactamase Assay, Phase 5 (AID 2283600)
# Method in brief: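 ATP luminescence (CellTiter-Glo, 30 min, RT) served as the viability read-out, with loss of signal indicating cytotoxicity. Compounds in DMSO were pinned at a 217-fold dilution onto 4000 cells/well and incubated 16 h, 37C.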
# Sequence of THRB (gene 7068) (P10828 whole entry, looked up, the tested form may be a part): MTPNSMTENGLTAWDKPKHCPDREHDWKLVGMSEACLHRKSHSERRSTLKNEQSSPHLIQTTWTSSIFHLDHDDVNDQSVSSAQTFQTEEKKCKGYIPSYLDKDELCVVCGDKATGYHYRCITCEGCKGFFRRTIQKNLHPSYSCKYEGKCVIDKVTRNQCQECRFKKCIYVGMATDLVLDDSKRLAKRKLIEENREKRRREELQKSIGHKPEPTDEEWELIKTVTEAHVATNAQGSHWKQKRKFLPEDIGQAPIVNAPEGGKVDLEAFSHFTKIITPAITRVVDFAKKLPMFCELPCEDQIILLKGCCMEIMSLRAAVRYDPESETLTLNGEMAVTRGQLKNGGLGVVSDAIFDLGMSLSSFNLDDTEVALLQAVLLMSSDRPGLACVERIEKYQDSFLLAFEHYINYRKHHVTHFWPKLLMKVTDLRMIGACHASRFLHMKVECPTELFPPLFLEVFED
# Sequence of Cellular tumor antigen p53 (Homo sapiens) (P04637 whole entry, looked up): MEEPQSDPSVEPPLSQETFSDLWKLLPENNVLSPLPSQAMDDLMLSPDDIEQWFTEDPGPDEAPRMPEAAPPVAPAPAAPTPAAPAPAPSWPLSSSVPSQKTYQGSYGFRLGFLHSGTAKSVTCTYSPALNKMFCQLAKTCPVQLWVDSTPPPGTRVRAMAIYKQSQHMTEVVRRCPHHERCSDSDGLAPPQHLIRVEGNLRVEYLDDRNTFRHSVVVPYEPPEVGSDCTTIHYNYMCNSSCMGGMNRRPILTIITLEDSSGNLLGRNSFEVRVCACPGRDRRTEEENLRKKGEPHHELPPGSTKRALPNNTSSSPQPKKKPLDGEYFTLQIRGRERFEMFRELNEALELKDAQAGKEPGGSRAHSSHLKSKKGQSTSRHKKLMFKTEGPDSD
# Sequence of Retinoic acid receptor RXR-alpha (Homo sapiens) (P19793 whole entry, looked up, the tested form may be a part): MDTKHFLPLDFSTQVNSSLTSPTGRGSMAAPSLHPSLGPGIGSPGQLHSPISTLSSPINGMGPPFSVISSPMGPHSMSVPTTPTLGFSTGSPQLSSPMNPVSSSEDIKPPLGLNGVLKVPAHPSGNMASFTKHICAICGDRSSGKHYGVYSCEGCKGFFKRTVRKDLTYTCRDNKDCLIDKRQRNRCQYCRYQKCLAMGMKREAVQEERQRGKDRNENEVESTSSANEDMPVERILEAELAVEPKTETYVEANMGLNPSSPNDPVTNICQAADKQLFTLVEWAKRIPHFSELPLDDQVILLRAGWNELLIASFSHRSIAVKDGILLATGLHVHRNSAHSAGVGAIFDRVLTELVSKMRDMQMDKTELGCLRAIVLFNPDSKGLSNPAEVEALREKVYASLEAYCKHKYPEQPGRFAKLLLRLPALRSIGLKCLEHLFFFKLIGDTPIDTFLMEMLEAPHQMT
compound,measurement,setting,value
CC(CN1CC(=O)NC(=O)C1)N1CC(=O)NC(=O)C1 (centres undefined),outcome,[1],inactive
same,AC50,[2],8.6 µM (active)
same,outcome,[3],inactive
same,outcome,[4],inactive
same,outcome,[5],inactive
same,AC50,[6],8.51 µM (active)
same,AC50,[7],8.89 µM (active)
O=C(CO)[C@@H](O)[C@H](O)[C@@H](O)C(=O)O,outcome,[1],inactive
same,outcome,[2],inactive
same,outcome,[3],inactive
same,outcome,[4],inactive
same,outcome,[5],inactive
same,outcome,[6],inactive
same,outcome,[7],inactive
COc1ccc2nc(NC(=O)Nc3ccccc3)sc2c1,outcome,[1],inactive
same,outcome,[2],inactive
same,outcome,[3],inactive
same,outcome,[4],inactive
same,outcome,[5],inactive
same,outcome,[6],inactive
same,outcome,[7],inactive
same,outcome,[8],inactive
same,outcome,THRB (gene 7068) [9],inactive
same,outcome,[10],inactive
same,outcome,THRB (gene 7068) [11],inactive
same,outcome,[12],inactive
same,outcome,[13],inactive
CC(C)N=C(N)/N=C(\N)Nc1ccc(Cl)cc1,outcome,[1],inactive
same,outcome,[2],inactive
same,outcome,[3],inactive
same,outcome,[4],inactive
same,outcome,[5],inactive
same,outcome,[6],inactive
same,outcome,[7],inactive
same,outcome,[8],inactive
same,outcome,THRB (gene 7068) [9],inactive
same,outcome,[10],inactive
same,outcome,THRB (gene 7068) [11],inactive
same,outcome,[13],inactive
CCCCCCCCCCCCI,outcome,[1],inactive
same,outcome,[2],inactive
same,outcome,[3],inactive
same,outcome,[4],inactive
same,outcome,[5],inactive
same,outcome,[14],inactive
C[S+](C)CCC(N)C(=O)O (centres undefined),outcome,[1],inactive
same,outcome,[2],inactive
same,outcome,[3],inactive
same,outcome,[4],inactive
same,outcome,[5],inactive
same,outcome,[14],inactive
C1=CC2C3C=CC(C3)C2C1 (centres undefined) (tested in a mixture with another compound),outcome,[1],inactive
same,outcome,[2],inactive
same,outcome,[3],inactive
same,outcome,[4],inactive
same,outcome,[5],inactive
same,outcome,[14],inactive
C[C@@H]1CCC[C@H](C)N1,outcome,[1],inactive
same,outcome,[2],inactive
same,outcome,[3],inactive
same,outcome,[4],inactive
same,outcome,[5],inactive
same,outcome,[6],inactive
same,outcome,[7],inactive
O=C(O)C(=O)Nc1cccc(-c2nn[nH]n2)c1,outcome,[1],inactive
same,outcome,[2],inactive
same,outcome,[3],inactive
same,outcome,[4],inactive
same,outcome,[5],inactive
same,outcome,[6],inactive
same,outcome,[7],inactive
CC(C)(C)OC(=O)c1cccc(N)c1,outcome,[1],inactive
same,outcome,[2],inactive
same,outcome,[3],inactive
same,outcome,[4],inactive
same,outcome,[5],inactive
same,outcome,[6],inactive
same,outcome,[7],inactive
O=S(=O)(c1ccccc1)c1ccc(Cl)cc1,outcome,[1],inactive
same,outcome,[2],inactive
same,outcome,[3],inactive
same,outcome,[4],inactive
same,outcome,[5],inactive
same,outcome,[6],inactive
same,outcome,[7],inactive
Cc1c(C(=O)NCCO)[n+](=O)c2ccccc2n1[O-],outcome,[1],inactive
same,outcome,[2],inactive
same,outcome,[3],inactive
same,outcome,[4],inactive
same,outcome,[5],inactive
same,outcome,[6],inactive
same,outcome,[7],inactive
C[N+]1(C)CCC(=C(c2ccccc2)c2ccccc2)CC1,outcome,[1],inactive
same,outcome,[2],inactive
same,outcome,[3],inactive
same,outcome,[4],inactive
same,outcome,[5],inactive
same,outcome,[14],inactive
Cc1nnc(C(C)C)n1C1C[C@H]2CC[C@@H](C1)N2CC[C@@H](NC(=O)C1CCC(F)(F)CC1)c1ccccc1 (some centres undefined),outcome,[1],inactive
same,outcome,[2],inactive
same,outcome,[3],inactive
same,outcome,[4],inactive
same,outcome,[5],inactive
same,outcome,[14],inactive
